# Reference: ChEMBL document CHEMBL3988442, “University of Dundee, Small-Polar-MMV Screening Library” (2021)
# About 950 (1.4%) of roughly 69,000 compounds showed an effect of 50% or more. The entries come from a sample that favours strong results as a whole.
# System: Mycobacterium tuberculosis
# Assay: Cornell M. t heat shock assay; also: in the data most compounds retested in dose-response had high values
# Assay type: functional, organism-based
# Design: dose or concentration left out as unconfirmed
row,Structure (SMILES),Percent Effect
1,CN(Cc1noc(C2CC2)n1)C1CCN(Cc2ccncc2)C1 (stereo not drawn),51.32%
2,O=C(O)C(F)(F)F.O=S1(=O)c2ccccc2C2(CCN(Cc3ccccc3)C2)N1CC1CC1 (stereo not drawn),20.71%
3,N#Cc1cccc(CN2CC[C@@H]3[C@@H]2CC(=O)N3Cc2ccncc2)c1.O=C(O)C(F)(F)F.O=C(O)C(F)(F)F,1.363%
4,COCCN(C)c1ccc(NCc2ccsc2)nc1,90.49%
5,CC(C)n1ccnc1CN1CCOC(CC2CCCCC2)C1 (stereo not drawn),50.37%
6,O=C(O)C(F)(F)F.O=C(c1ncccn1)N1CCC[C@]2(C[C@@H](Oc3ncccc3F)CO2)C1,-26.7%
7,OC(CN1CCN(CC2CC2)CC1)c1ccc(Br)cc1 (stereo not drawn),6.961%
8,CCOCC(=O)N1CCC(c2cc3ncccc3c(O)n2)CC1,-9.964%
9,COCC(=O)N1CCC2(CC1)CNc1ccc(F)cc12.O=C(O)C(F)(F)F,-6.982%
10,N#Cc1ccc(N2CCCC3(CCC(=O)N3CC3CC3)CC2)nc1.O=C(O)C(F)(F)F (stereo not drawn),42.6%
11,CC(Cn1cccn1)NCc1csc(-c2cccs2)n1 (stereo not drawn),54.31%
12,CCc1cn[nH]c1C1CCN(c2cc(C)c3cccc(OC)c3n2)CC1,85.21%
13,COc1ccc(CC(=O)N2CCN(c3nccn3C)CC2)cc1.Cl,6.481%
14,CN(C)c1nc2c(c(N3CCc4c(c(CO)nn4C)C3)n1)CCNC2,-14.09%
15,CCC1CN(C(=O)c2csc3nc(-c4ccc(Cl)cc4)cn23)CCN1 (stereo not drawn),59.48%
16,Cc1ccc(C)c(S(=O)(=O)NCCNc2ccc(-n3cccc3)nn2)c1,35.9%
17,Cc1nc(CN2C(=O)CCC23CCN(Cc2cccn2C)CC3)cs1.O=C(O)C(F)(F)F.O=C(O)C(F)(F)F,-21.2%
18,Cc1noc(C)c1CN1CC[C@H]2OCC[C@@]2(C(=O)N(C)C)C1.O=C(O)C(F)(F)F,-9.212%
19,O=C(CN1CCCCCC1)NCc1cccnc1Oc1ccccc1,2.86%
20,CCC[C@@H]1CN(C(=O)c2cc3ccccc3s2)C[C@H]1NS(C)(=O)=O,11.11%
21,Cc1ccc(CNC(CN2CCN(C)CC2)c2ccccc2)cc1 (stereo not drawn),5.608%
22,Cc1nc(N2CCOCC2)nc2c1CCN(Cc1ccsc1)CC2.O=C(O)C(F)(F)F,3.426%
23,Cc1cnn(CCNCc2csc(-c3cccs3)n2)c1,25.75%
24,O=CO.c1nc(CN2CCCC(Cc3ccc(NC4CCCC4)nn3)C2)c[nH]1 (stereo not drawn),20.05%

row,Structure (SMILES),Percent Effect
1,CC(C)Nc1nc(C(=O)Nc2ccccn2)cs1,9.074%
2,CCc1cc(=O)[nH]c(-n2nc(C3CC3)cc2NC(=O)C2CC2)n1,103.7%
3,Cc1cc(NCCNc2ccc(C#N)cn2)nc(C)n1,-18.17%
4,O=C(Nc1cnccn1)[C@@H]1CC[C@@H]2[C@@H](CCN2Cc2nccs2)O1.O=C(O)C(F)(F)F,0.9525%
5,Cc1ccc(C(=O)Nc2nc(C)no2)cc1,75.29%
6,COCC(=O)NC(C)Cc1ccc(Br)cc1 (stereo not drawn),38.61%
7,CC(C)(C)c1cnc(CNCC2CCCN2c2cccnn2)o1 (stereo not drawn),-26.2%
8,CCN1CCc2c(sc3c2C(=O)NC(/C=C/c2ccco2)N3)C1 (stereo not drawn),-25.76%
9,CC1CCN(c2cc(CCC3CCCN3)ncn2)CC1.Cl (stereo not drawn),-19.69%
10,Cn1nc(CN2CCCN(C3CCCC3)CC2)c2c(Cl)cccc21,57.91%
11,NCCc1nc(N(Cc2cncs2)C2CC2)c2ccccc2n1,-30.71%
12,CC(C)OCCCN(Cc1ccncc1)Cc1cc(F)ccc1F.Cl,-8.981%
13,Cc1c(NCc2ccccc2C#N)cccc1-n1cnnn1,16.44%
14,CSCC[C@@H](CO)Nc1ccc(-c2nc(-c3ccccc3C)no2)cn1,-15.48%
15,Cc1ccc2c(c1)C(NCc1nnc3n1CCCCC3)CCCO2 (stereo not drawn),-13.54%
16,Cc1cccnc1N1CC2(CCN(Cc3cccnc3)C2)C1.O=C(O)C(F)(F)F.O=C(O)C(F)(F)F.O=C(O)C(F)(F)F,-27.63%
17,COc1cccc(C(=O)N2C[C@H]3CC[C@@H]2CN(Cc2cscn2)C3)c1,-27.99%
18,CCC(CN1CCCC1)NC(=O)C1(c2cccc(F)c2)CC1.O=C(O)CC(O)(CC(=O)O)C(=O)O (stereo not drawn),-3.287%
19,COCC(=O)N1CCC(C)(c2cc(O)[nH]n2)CC1,53.15%
20,Cn1cccc1CNCC1CCCn2cc(C(C)(C)C)nc21 (stereo not drawn),1.286%
21,CCS(=O)(=O)N1CC[C@H]2CO[C@H](CN(C)C)[C@H]2C1.O=C(O)C(F)(F)F,-39.84%
22,Cc1cccnc1NC(=O)C1(n2cnnn2)CCCCC1,10.66%
23,CC(=O)N1CCC[C@@H](NCc2ccc(F)cc2)[C@@H]1c1ccc(C)s1,15.69%
24,CC(C)n1nccc1NC(=O)CN1CCc2sccc2C1,-0.741%

row,Structure (SMILES),Percent Effect
1,CCc1nnc(CN(C)c2cc(C)nc3c(C)c(C)nn23)o1,-40%
2,O=C(Nc1ccc(N2CCCC2)nc1)N1CCc2ccccc2C1,58.68%
3,Cc1ccc(CN(CCCO)Cc2nc3ccccc3[nH]2)s1,-17.57%
4,O=C(NCCc1cccc(Cl)c1)C1CCOCC1,-3.977%
5,CCOC1COC2(CCN(Cc3ccc(F)cc3)CC2)C1.O=C(O)C(F)(F)F (stereo not drawn),-14.13%
6,CCC1=N[C@@]2(CC[C@@H]3CN(CC4CC4)C[C@@H]32)C(=O)N1C.O=C(O)C(F)(F)F,5.845%
7,Cc1ccc(CN(CCCn2ccnc2)Cc2[nH]cnc2C)s1.O=C(O)CC(O)(CC(=O)O)C(=O)O,-16.97%
8,O=C(O)C(F)(F)F.O=C(O)C(F)(F)F.c1cc(CO[C@@H]2CC[C@H]3[C@H]2OCCN3Cc2ccoc2)ccn1,-10.25%
9,CC(C)n1c(C2CCCN(CC(=O)NC3CC3)C2)nc2ccccc21 (stereo not drawn),-32.24%
10,COc1cccc2[nH]c(C(=O)N3CCNCC3C(N)=O)cc12.Cl (stereo not drawn),-10.67%
11,COc1ccc(-c2cnc(N)nc2C2CCCNC2)cc1.Cl (stereo not drawn),9.716%
12,COc1cc(N2C[C@H]3CCC[C@@H](CN(C)C)[C@H]3C2)ncn1.O=C(O)C(F)(F)F,-30.27%
13,O=C(CSCC1CC1)N1CCCC(c2nccn2Cc2ccncc2)C1 (stereo not drawn),27.98%
14,Cc1nn(C)c(C)c1S(=O)(=O)NCCn1ccc(-c2cccs2)n1,-25.61%
15,COCC(=O)N1CCC2(CC1)CC(COC)N(Cc1ccccn1)C2.O=C(O)C(F)(F)F (stereo not drawn),9.323%
16,CCC1CN(C(=O)c2ccc(=O)[nH]c2)CCC(=O)N1Cc1ccccc1 (stereo not drawn),106.1%
17,Cc1nc(COC[C@@H]2CC[C@H]3[C@H](CCN3c3ccccn3)O2)cs1.O=C(O)C(F)(F)F,-8.365%
18,CN1CCC2(CC1)CC(NC(=O)c1csnn1)c1ccccc1O2.O=C(O)C(F)(F)F (stereo not drawn),76.95%
19,CCC(=O)NCC(=O)NCC1CCN(c2cc(Cl)ccc2C)C1 (stereo not drawn),-4.009%
20,Cc1nc(CO[C@@H]2CN(Cc3nccs3)[C@@H]3COC[C@@H]32)cs1.O=C(O)C(F)(F)F,-44.36%
21,CCCn1c(NCCc2ccccc2)nc2c(C)nn(C)c2c1=O,22.06%
22,CCc1[nH]c2c(CNc3cncc(C(=O)N(C)C)n3)cc(C)cc2c1C,-0.9488%
23,O=C(O)C(F)(F)F.O=C(c1cccnc1)N1CCc2ncnc(C3CCOC3)c2CC1 (stereo not drawn),8.544%
24,CCN(C(=O)C(C)S(=O)(=O)Cc1nc(C)no1)c1ccccc1 (stereo not drawn),-1.269%

row,Structure (SMILES),Percent Effect
1,CC(Cn1cccn1)NCc1csc(COc2ccc(F)cc2)n1 (stereo not drawn),104%
2,CC(=O)c1ccc(Nc2nc(N)nc3c2nc(C)n3C)cc1,10.63%
3,O=C(Nc1nccs1)C1CCCN1Cc1ccccn1 (stereo not drawn),103.1%
4,CCS(=O)(=O)N1CCOCC2(CCN(c3ccccn3)C2)C1.O=C(O)C(F)(F)F (stereo not drawn),-24.76%
5,CCc1cn[nH]c1C1CCN(c2cc(C)c3cc(OC)ccc3n2)CC1,2.652%
6,Clc1ccc(OCCNC2(c3ccc(Br)cc3)CCOCC2)cc1,73.72%
7,CCn1ncc2c1C(COC)CN(Cc1ccc(F)cc1)C2.O=C(O)C(F)(F)F.O=C(O)C(F)(F)F (stereo not drawn),-13.12%
8,Cc1ncc2c(n1)CCCC2NC(=O)c1ccc(Cn2cccn2)cc1 (stereo not drawn),72.35%
9,Cc1nnc(NCc2ccccc2F)c(C#N)c1C,88.29%
10,Cc1ccc2[nH]c(CN(C)Cc3n[nH]c4c3CCC4)nc2c1,98.03%
11,O=C(O)C(F)(F)F.O=S(=O)(c1cccs1)N1CC[C@H](O)[C@@H]1Cc1ccncc1,-2.198%
12,CCc1nc(CN2CCCN(C(=O)COCC3CC3)CC2)cs1,155.1%
13,N#CCCN(Cc1cccnc1)C(=O)c1ccc(OCC2CC2)cc1,6.663%
14,O=C1OC2(CCN(C(=O)C3NCCc4[nH]cnc43)CC2)c2ccccc21 (stereo not drawn),26.76%
15,CCc1noc(CS(=O)(=O)Cc2nc(Cc3ccccc3)no2)n1,-8.996%
16,COCc1nn(C(C)C)c2c1CCN(Cc1ccoc1)C2.O=C(O)C(F)(F)F,-50.08%
17,N#Cc1ccc(NC2CCN(c3ncccn3)CC2)cc1Cl,-23.07%
18,O=C(O)CC(O)(CC(=O)O)C(=O)O.O[C@@]1(c2ccccn2)CC[C@H]2CN(Cc3cccc(Cl)c3Cl)C[C@H]21,14.33%
19,COc1cccc(CNCCNS(=O)(=O)Cc2ccccc2)c1,-28.9%
20,Cn1cc(CNC2CC3(CCN(S(C)(=O)=O)CC3)c3ccccc32)cn1.O=C(O)C(F)(F)F (stereo not drawn),36.25%
21,Cc1sc2nc(CCN)nc(N(CCN(C)C)CC3CCCO3)c2c1C (stereo not drawn),-25.67%
